Bioassay records deposited in PubChem by National Center for Advancing Translational Sciences (NCATS).
Shown are actives, neighbours in structure and some others; about 1.1% of the full set was active somewhere.
rTrxR1 inhibitor – blocks rat thioredoxin reductase 1; O89049; recombinant rTrxR1, NADPH fluorescence consumption, selenite substrate; Potency, µM (doses to about 114 µM), inactives show at the top dose activity change, negative = inhibition, most hits filed as inhibitors; actives 1% (n = 390,000); AID 588453; note: potency is the fitted concentration of half-maximal effect; nearly all actives have a fitted effect of over 65% in size
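Rat TrxR1 (90 nM in the dispensed reagent) was pre-reduced with 400 uM NADPH for 5 min at room temperature, then incubated with compound for 15 min. After 400 uM selenite was added, NADPH fluorescence (Ex 340/Em 450 nm) was followed for 8 min.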
GALK inh – inhibitors of human galactokinase; P51570; Purified GALK, Kinase-Glo residual ATP luminescence; Potency, µM (top dose mostly 57.5 µM), without a hit: at the highest dose activity change, negative = inhibition, most hits filed as inhibitors; actives 0.007% (n = 270,000); AID 1868; note: potency is the fitted concentration of half-maximal effect
Target sequence (P51570 whole entry, looked up): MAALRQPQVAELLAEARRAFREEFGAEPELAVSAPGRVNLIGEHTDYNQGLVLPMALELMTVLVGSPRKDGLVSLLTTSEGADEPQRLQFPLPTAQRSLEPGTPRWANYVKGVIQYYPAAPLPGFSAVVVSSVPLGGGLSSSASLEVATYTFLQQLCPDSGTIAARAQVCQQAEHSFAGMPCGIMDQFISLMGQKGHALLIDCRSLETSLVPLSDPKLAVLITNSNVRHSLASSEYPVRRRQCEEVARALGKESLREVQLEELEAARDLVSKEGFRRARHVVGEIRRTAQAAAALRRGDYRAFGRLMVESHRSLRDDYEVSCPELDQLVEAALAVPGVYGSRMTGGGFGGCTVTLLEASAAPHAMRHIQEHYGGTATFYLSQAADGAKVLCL
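Quantitative HTS: GALK 5 nM, ATP 35 uM, galactose 100 uM, 1 h room temperature, then luciferase-based ATP detection.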
TrxR1 substrate – is turned over as a substrate by rat TrxR1; O89049; purified TrxR1 substrate turnover, NADPH consumption readout; Potency, µM (top dose mostly 114 µM), for inactives: top-dose activity change, negative = substrate turnover; actives 0.01% (n = 390,000); AID 588456; note: potency is the fitted concentration of half-maximal effect; nearly all actives have a fitted effect of over 50% in size
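Rat TrxR1, dispensed at 90 nM, was prereduced with 400 uM NADPH (final) for 5 min at ~22 deg C, then incubated with compound 15 min before 400 uM selenite. A first-read NADPH fluorescence drop versus no-compound background flagged substrates.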
PI4K2A block – inhibitors of human PI4K2A. purified PI4K2A, ADP-Glo luminescence, 1 h; stronger effect = lower value. activity change, negative = inhibition, % at 76.9 µM. actives 0.13% (n = 420,000). AID 1346378; in the data active = activity change below about -50%; inconclusive = mostly about -30% to -49%;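 note: -100% = wells without enzyme as full effect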
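Compounds are screened against recombinant PI4K2A using PI as substrate and ATP, the latter dispensed at 300 microM. Reactions run one hour at ambient temperature before ADP-Glo detection; full inhibition defined by wells lacking enzyme.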
* = called active by the depositor; ? = inconclusive; / = not tested or not shown; [ ] = remark or other dose. Unless noted, calls come from the whole dose curve; as a rule, active = well fitted curve in the direction sought with a large enough effect; inconclusive = small, poorly fitted or top-dose-only effect, or another doubt; inactive = no such curve, though single readings can be large; an effect the other way counts as inactive or inconclusive. Unless noted, % is set by controls: 0 for no effect and ±100 for the full control effect.

SMILES	rTrxR1 inhibitor	GALK inh	TrxR1 substrate	PI4K2A block
CCCCn1c(N)c(C(=S)NC(=O)CC(C)C)c(=O)n(C)c1=O	56.2µM*	0.8%	5.2%	3.5
O=C(c1cccc(Cl)c1)N1c2ncnn2C2(CCCCC2)[C@@H]2CCCC[C@@H]21	14.8%	/	-1.6%	-7.6
CC1=NN(c2ccc(N)cc2)C(=O)C1	28.2µM*	2.8%	-10.5%	-66.0*
COC(=O)[C@]12C[C@H](CC(=O)N3CCN(C(=O)C4CC4)CC3)C(=O)N(Cc3cccc4ccccc34)C1=C[C@H](C(C)C)O[C@@H]2C1CC1	/	/	/	5.0
C/C=C1\COC(C(=O)NCc2ccccc2)(C(F)(F)F)C=C1C=C1CCCCC1 (stereo not given)	1µM*	/	4.8%	1.3
COc1ccccc1-c1cc(NC(=O)COc2ccccc2Cl)n(-c2ccccc2)n1	20.3%[57.1 µM]	/	-0.6%[57.1 µM]	2.3
CCOC(=O)C1=C(COC(=O)c2ccc([N+](=O)[O-])o2)NC(=O)NC1C (stereo not given)	28.2µM*	/	-2.4%	-7.0
O=C(c1ccc(Cl)cc1)C(CN1CCCCC1)c1ccccc1 (stereo not given)	25.1µM*	3.5%	3.6%	30.3
O=C(/C=C/c1ccc(Cl)cc1)c1ccc([N+](=O)[O-])o1	5.01µM*	/	-2.3%	-0.5
Nc1c(C(=O)NCC2CCCO2)sc2nc3c(c(-c4ccco4)c12)CC/C3=C\c1ccco1 (stereo not given)	14.1µM*	3.1%	-14.0%	-75.9*
CC(C)(C)OC(=O)NCCc1nnc(SCc2ccccc2Cl)o1	-4.2%	2.0%	-6.3%	0.1
CC(=O)c1ccc(OCc2cc(C(=O)N(C)C(C)c3ccon3)no2)cc1 (stereo not given)	?	/	-9.1%	-1.7
O=[N+]([O-])c1ccc2c(c1)Cc1cc(F)ccc1-2	18.7%	/	-2.9%	1.9
Cc1cc(OC(C)C(=O)NC(Cc2c[nH]c3ccc(O)cc23)C(=O)O)c2c(C)c(C)c(=O)oc2c1 (stereo not given)	11.2µM*	/	25.2%	-6.6
CCCCOc1ccc(C(=O)CCN2CCCCC2)cc1	3.16µM*	0.4%	11.6%	20.5
COc1ccc(OC)c(CNc2ncnc3onc(-c4ccc(Cl)cc4)c23)c1	4.4%	/	-0.7%	-3.4
COc1cccc2sc(N3CCN(C(=O)CCS(=O)(=O)c4ccc(F)cc4)CC3)nc12	8.7%[57.1 µM]	/	-4.2%[57.1 µM]	4.5
Cc1ccc(CSc2ncc(Cl)c(C(=O)NCc3ccccc3)n2)cc1	8.5%	/	-1.2%	-3.3
CC(C)CNS(=O)(=O)c1ccc(Br)cc1N1CCC[C@@H]1CO	21.9%	/	4.5%	-0.7
Cc1ccc2[nH]c3c(=O)n(CC(=O)N4CCN(C)CC4)ncc3c2c1	35.5µM*	3.5%	1.7%	5.2
Cc1c(OCC(=O)N2CCC(C(=O)O)CC2)ccc2c3c(c(=O)oc12)CCC3	14.1µM*	/	95.3%	-2.0
COc1ccc(C(C)NC(=O)c2ccccc2)cc1 (stereo not given)	16.5%	-0.2%	11.3%	-2.1
CCOC(=O)NC1(NC2CCCCC2)Oc2ccccc2O1	31.6µM*	-1.3%	1.3%[57.1 µM]	7.9
CC(C)(C)n1ncc2c(=O)n(Cc3cccc(Cl)c3Cl)cnc21	3.4%	/	-5.8%	/
Cc1ccc(/C=C/C(=O)OCC(=O)NCc2cccs2)o1	56.2µM*	/	-10.8%	-8.8
SMILES	rTrxR1 inhibitor	GALK inh	TrxR1 substrate	PI4K2A block
Cn1nnnc1SC1CC(=O)N(c2ccccc2)C1=O (stereo not given)	17.8µM*	1.3%	11.9%[57.1 µM]	-4.2
COc1ccc(NC(=O)c2ccc(Cl)nc2)cc1S(=O)(=O)N1CCOCC1	7.1%	/	-1.4%	2.4
CCCCc1nc(NCCNC(=O)c2ccccc2)c(C#N)c2c1CSC(C)(C)C2	-0.5%[57.1 µM]	-5.0%	11.4%[57.1 µM]	-13.3
Cc1sc(C(C2C(=O)CC(C)(C)CC2=O)C2C(=O)CC(C)(C)CC2=O)cc1[N+](=O)[O-]	2µM*	-1.7%	-7.0%	-11.2
CC1=NN(c2cccc([N+](=O)[O-])c2)C(=O)C1	26.0%[57.1 µM]	5.7%	-18.7%[57.1 µM]	-50.4*
Cc1ccccc1NC(=O)c1sc2nc(-c3ccncc3)ccc2c1N	7.8%	/	-2.1%	-4.6
COc1cc(C2Nc3cccc4cccc(c34)N2)cc(OC)c1OC(C)=O	35.5µM*	-0.3%	-11.4%	-18.5
CC(=O)c1ccc(C2CC34CN(Cc5cccc(Cl)c5)S(=O)(=O)C3CC2O4)cc1 (stereo not given)	12.0%[57.1 µM]	/	-0.8%	/
NC(=O)c1c(/N=C/c2cccs2)sc2c1CCCC2	39.8µM*	1.8%	-2.5%	-2.9
CCOc1ccc(C(=O)N2CCCCCC2)cc1	13.1%[57.1 µM]	-0.3%	6.8%[57.1 µM]	12.3
